About 13,000 (27%) of roughly 48,000 compounds showed an effect of 50% or more. Some of the results follow.
Test system: Wolbachia pipientis
Experiment: Anti-Wolbachia Cell-Based Screen
Assay type: functional
Parameters: scale not given: in the data most compounds retested in dose-response had high values
Conditions: 5 µM

Row | Compound | Percent Effect
1 | CN1CCCN(c2ncnc(N3CCOCC3)c2N)CC1 | 103.9%
2 | COc1ccc(C)cc1NC(=O)c1c(C)cn(C)c1CC(=O)O | 106.8%
3 | Cn1cc(CCC(=O)NS(=O)(=O)N2CCCc3ccccc32)cn1 | -16.6%
4 | COCC(=O)N1CCN(S(=O)(=O)c2ccccc2)[C@@H](C(=O)OC)C1 | 2.651%
5 | Cn1cccc1C(=O)N1CCCN(CCCc2ccccc2)CC1 | 5.768%
6 | Cc1ncc(-c2ccnc(N3CC[C@H](O)C3)n2)c(-c2cccnc2)n1 | 109%
7 | Cc1noc(CS(=O)(=O)CC(=O)NC(C)c2ccccc2)n1 (stereo not given) | -0.1878%
8 | Cc1ccc(CNC(=O)c2nc3c(o2)CN(C(=O)c2cccnc2)C3)o1.O=C(O)C(F)(F)F | -4.272%
9 | CC(NC(=O)Nc1cnn(CC(N)=O)c1)c1ccc(Cl)s1 (stereo not given) | 9.25%
10 | CC(=O)c1ccc(S(=O)(=O)N2CCCC2CN2CCCC2)cc1 (stereo not given) | -61.12%
11 | CCCn1nccc1C(=O)N1CCCN(CCCc2ccccc2)CC1 | -7.679%
12 | COCC(=O)N1CCC(c2cc(N(C)C)cc(C)n2)CC1 | 144.6%
13 | CCc1cn[nH]c1C1CCCN(C(=O)c2ncoc2C(C)C)C1 (stereo not given) | 0.179%
14 | COc1ccccc1CC(=O)N1CC[C@H](O)[C@]2(CCCO2)C1 | 123.7%
15 | COc1cc(C(=O)NC(C)(C)CN2CCN(C)CC2)c2ccccc2n1 | 96.51%
16 | CN(Cc1ccccn1)C(=O)Nc1cc(C(F)(F)F)c[nH]c1=O | 11.49%
17 | Cc1ccnc(CC(C)N(C)c2cc(CN)nc(C)n2)c1 (stereo not given) | -4.516%
18 | CC(CNc1nccc(C(C)C)n1)Oc1cccnc1 (stereo not given) | 15.19%
19 | Cc1cc(C)c(CNC(=O)NCC2CCCO2)c(=O)[nH]1 (stereo not given) | -10.27%
20 | CNC(=O)[C@@H]1COC[C@H]2CN(C(=O)COc3ccccc3)C[C@H]21 | -5.187%
21 | Cc1nc(NC(=O)c2c(-n3cnnn3)sc(C)c2C)sc1C | 111.3%
22 | COCCOCC(=O)N1CCC(O)(c2ccc3nc(C)ccc3c2)CC1 | 1.515%
23 | CCn1nc(C)c2ccn(CC(=O)NC3CCCC3)c(=O)c21 | -1.508%
24 | COc1ccc(OC)c(C2CCN(C(=O)C3CCS(=O)(=O)CC3)C2)c1 (stereo not given) | -1.419%
25 | N#Cc1ccc(CN2CCCC3(Cc4ccccc4CNC3=O)C2)cc1 (stereo not given) | 129.6%

Row | Compound | Percent Effect
26 | O=c1n(Cc2cccc(C(F)(F)F)c2)nc2ncccn12 | 134.4%
27 | Cc1ccc(CN2Cc3nnn(C)c3C(COCc3ccccc3)C2)s1.O=C(O)C(F)(F)F (stereo not given) | 113.4%
28 | CCOc1ncccc1NC(=O)N1CCCC1c1cc(C)no1 (stereo not given) | 4.545%
29 | O=C(O)C(F)(F)F.O=C(c1ccoc1)N1CCC2(CCC(=O)N2Cc2ccncc2)CC1 | 2.988%
30 | CC(C)OCCCNC(=O)CS(=O)(=O)Cc1ccc(C(C)C)cc1 | 60.49%
31 | Cc1nc(-c2ccoc2)n(CC(=O)NCC(C)C)c1C | 121.2%
32 | CCc1cnc(CNC(=O)NC2CC(C)(C)OC2(C)C)s1 (stereo not given) | 0.9333%
33 | Cc1nn(C)cc1CN1CCC(C2Nc3ccccc3S(=O)(=O)N2)CC1 (stereo not given) | -11.33%
34 | Cc1cccc(OC(C)C(=O)NCC2(N(C)C)CCCC2)c1 (stereo not given) | 4.772%
35 | Cc1nn(C)c(N(C)C)c1CNCC(O)c1ccccc1F (stereo not given) | 78.77%
36 | Cc1cccnc1C(Nc1nccc(C2CCCC2)n1)C1CC1 (stereo not given) | -13.6%
37 | COc1ccc(OC)c(Sc2ncccc2C(=O)NCCSC)c1 | 104.4%
38 | COc1ccccc1C(=O)N1CCC(O)(c2cccc(C)c2C)CC1 | 6.429%
39 | Cc1ccc(N(C)CC(O)COCc2ccccc2F)c(C)c1 (stereo not given) | 0.5576%
40 | Cc1nc(CN2CCCC(NCc3sccc3C)C2)no1 (stereo not given) | 84.94%
41 | O=C(CCc1cc(O)no1)N1CCC(Cc2ccc(F)cc2)CC1 | -4.234%
42 | CC(=O)c1cccc(-c2c[nH]c(C)n2)c1 | -8.634%
43 | CCOc1ccc2nc(NC(=O)c3c(C(=O)O)cnn3C)sc2c1 | -2.899%
44 | CC(C)Cc1cc(CNC(=O)C2CCCN(C(=O)N(C)C)C2)no1 (stereo not given) | 1.053%
45 | CC(=O)Nc1nc(C(=O)NCc2ccc(N3CCCCCC3)nc2)cs1 | 26.65%
46 | Cc1ccc(CN2CC[C@@H](O)[C@@H]2Cc2ccccc2)o1.O=C(O)C(F)(F)F | 1.325%
47 | O=C(c1scc2c1OCCO2)N1CCOC(Cc2cccc(F)c2)C1 (stereo not given) | -18.9%
48 | CCN(C)c1ncnc2c1CCN(S(=O)(=O)c1ccccc1)CC2.O=C(O)C(F)(F)F | 77.11%
49 | COCCc1ncc(CN2CCC(Oc3ccccc3C)CC2)cn1 | 2.53%
50 | CSCc1ccc(N2CCC(C(O)Cc3ccccc3)CC2)nc1 (stereo not given) | 26.16%
